The structures appear in SMILES notation. This is one part of the list. Unmarked numbers belong to inactive results. Activity calls are given as the source filed them.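 Rule for the calls: active = mean inhibition above about 50% in the one-dose retest (limit read from the data); inactive = the rest.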

Chain of Sentrin-specific protease 6 (Homo sapiens) (Q9GZR1 628-1112 limits assumed): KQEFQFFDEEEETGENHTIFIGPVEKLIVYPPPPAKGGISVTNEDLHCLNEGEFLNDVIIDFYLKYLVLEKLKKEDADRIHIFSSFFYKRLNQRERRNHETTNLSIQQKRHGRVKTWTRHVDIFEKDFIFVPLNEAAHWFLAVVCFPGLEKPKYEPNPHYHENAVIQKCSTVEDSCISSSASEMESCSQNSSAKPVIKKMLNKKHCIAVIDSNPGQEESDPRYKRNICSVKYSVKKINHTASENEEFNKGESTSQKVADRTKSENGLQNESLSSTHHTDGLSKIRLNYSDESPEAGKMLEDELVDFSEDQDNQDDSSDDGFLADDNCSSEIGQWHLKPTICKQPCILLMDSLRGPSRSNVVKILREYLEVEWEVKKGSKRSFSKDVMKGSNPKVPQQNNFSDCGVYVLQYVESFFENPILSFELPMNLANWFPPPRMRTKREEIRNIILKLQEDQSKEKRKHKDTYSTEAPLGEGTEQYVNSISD

This assay concerns the target Sentrin-specific protease 6 (Homo sapiens) (UniProt Q9GZR1). Put plainly: inhibition of human SENP6 catalytic domain – biochemical, luminescence, single concentration, confirmation (AID 488915). Conditions: recombinant SENP6, Z-RLRGG-aminoluciferin luminescence; at 12.5 µM; active compounds read high.
With `CC(=O)Oc1ccc2c(c1)C(=O)c1ccccc1C2=O`, the inhibition (in general, the relative decrease from the control value, in per cent) is 43.9%.
Under `CCOC(=O)c1cnc2[nH]c3ccccc3n2c1=O` stands 79% (active); under `O=C(Nc1ccc(Cl)cc1)c1ccsn1`, 46.8%; under `O=[N+]([O-])c1ccccc1N/N=C1\CCc2ccccc21`, -5.8%.
Under `O=C(Nc1ccccc1)c1ccc(NC(=O)c2cccs2)cc1` stands -4.8%; under `O=[N+]([O-])c1ccc2nc(-c3ccccn3)[nH]c2c1`, 56% (active); under `O=C(NC(=O)c1ccccc1)Nc1ccccc1O`, 6.3%.
Then `CCOC(=O)c1cccc(NC(=O)c2ccc(F)cc2F)c1`, with 48.2%.
On to `COc1ccc(/C=C/c2noc(-c3ccccc3OC(C)=O)n2)cc1`, for which the inhibition was 87.7% (active).
With `O=c1c2c(nc3cc(-c4cccc(Cl)c4)[nH]n13)CCCC2`, the inhibition was 0%.
Then `COc1ccccc1NC(=O)c1ccc(N2CC3CC(C2)c2cccc(=O)n2C3)c(NC(=O)c2cccnc2)c1` (configuration not stated), with 5.2%; and `O=C(O)/C=C/C(=O)NNc1ccc([N+](=O)[O-])cc1`, with 65.4% (active); and `O=C(O)c1ccc2c3c(cccc13)C(=O)N(OS(=O)(=O)c1ccccc1)C2=O`, with 29.2%.
Then `O=C(c1cnn2ccccc12)N1CCc2ccccc21`, with 39.6%; and `O=C(c1ccc(CSc2ccccc2)cc1)N1CCCCCC1`, with 57% (active); and `COc1ccc(C(CC(=O)c2ccccc2)S(=O)(=O)c2ccccc2)cc1` (configuration not stated), with 33.4%.
Then `COCn1c(COc2ccccc2)nc2ccccc21`, with 39.5%.
